Bioassay records from PubChem.
Shown are actives, neighbours in structure and some others; about 4.5% of the full set was active somewhere.
GAA850 FXN act: increases GAA850 frataxin promoter reporter activity; 360,000 compounds, 0.56% hits; activation, % at 6 µM; AID 540364; HEK293 lucGAA850 FXN promoter luciferase reporter, 24 h; percent of 10 µM SAHA response;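 active = activation above the average of all compounds screened plus 3 SD, cutoff fixed separately per campaign, cut at about 7.5% in these data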;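 also: 0% = DMSO wells and 100% = 10 µM SAHA wells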
hgDAF-12 ag: activates the H. glycines DAF-12 receptor ligand-binding domain. HEK293 GAL4-hgDAF12 UAS-luciferase reporter, agonist luminescence; normalized to butyrate control. activation, % at 6.8 µM. 370,000 compounds, 1.8% hits. AID 687014;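 active = activation above a cutoff set at the mean of all screened compounds plus 3 SD, cut at about 10% in these data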;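 also: 0% = DMSO wells and 100% = sodium butyrate wells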
ssDAF-12 act: S. stercoralis DAF-12 activation, primary screen; 370,000 compounds, 1% hits; activation, % at 6.8 µM; HEK293 ssDAF-12/GRIP1 lit1-tk-luc reporter, luminescence; % of 3 µM dafachronic acid response; AID 652126;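 active = activation above the mean over all tested compounds plus 3 SD, cut at about 0.9% in these data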;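 also: 0% = DMSO-only wells and 100% = 3 µM delta7-dafachronic acid wells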
DAX1 inh-1: inhibitors of DAX1 repression of SF-1 activated StAR promoter | HEK293T StAR-luciferase reporter, SF-1/DAX-1 repression relief | inhibition, % at 6.8 µM | 370,000 compounds, 1.1% hits | AID 652010;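 active = inhibition above the mean over all tested compounds plus 3 SD, cut at about 3.6% in these data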;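 also: 0% = DAX-1 cells with DMSO and 100% = cells lacking DAX-1 with DMSO; higher inhibition means more luminescence from relief of DAX-1 repression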
hcDAF-12 act: activators of H. contortus DAF-12 nuclear receptor. HEK293 hcDAF-12 lit1-tk-luc reporter, luminescence; 0% DMSO, 100% Δ7-dafachronic acid. activation, % at 6.8 µM. 370,000 compounds, 1.4% hits. AID 652067;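 active = activation above the mean of all tested compounds plus 3 SD, cut at about 5.5% in these data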;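 also: 100% = response to 3 µM Δ7-dafachronic acid high control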
DAX1 inh-2: inhibitors of human orphan nuclear receptor DAX1 (NR0B1); P51843; HEK293 Gal4-DAX1 luciferase reporter, luminescence; inhibition, % at 6.75 µM; AID 504766; 340,000 compounds, 0.99% hits;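 active = inhibition above the mean over all tested compounds plus 3 SD, cut at about 4.2% in these data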;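 also: 0% = DAX1-transfected cells with DMSO and 100% = empty-vector control cells with DMSO; inhibition shows as a rise in luminescence from relieved DAX1 repression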
Target sequence (P51843 207-470 limits assumed): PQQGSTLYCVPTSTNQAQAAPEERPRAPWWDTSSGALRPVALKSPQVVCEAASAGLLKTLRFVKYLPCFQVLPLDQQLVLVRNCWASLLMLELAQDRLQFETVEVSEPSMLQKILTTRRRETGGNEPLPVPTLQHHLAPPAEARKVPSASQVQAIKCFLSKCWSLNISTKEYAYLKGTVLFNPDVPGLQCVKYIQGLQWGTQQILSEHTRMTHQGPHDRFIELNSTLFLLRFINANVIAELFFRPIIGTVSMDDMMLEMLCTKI
GAA30 counter: activates GAA30 frataxin promoter, counter-screen for GAA850 activators; activation, % at 6 µM; HEK293 lucGAA30 FXN promoter luciferase, 24 h; DMSO = 0%, 5 µM ipriflavone = 100%; 1,900 compounds, 66% hits; shares compounds with GAA850 FXN act;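 active = mean activation above the mean of solvent-only control wells plus 3 SD, cut at about 22% in these data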;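 also: counterscreen of GAA850 promoter hits where activity marks nonselective or luminescence artifacts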
FXN GAA850 conf: confirmation of GAA850 frataxin (FXN) promoter activators; shares compounds with GAA850 FXN act; HEK293 lucGAA850 FXN promoter luciferase reporter, 24 h; 100% = activation by SAHA; activation, % at 6 µM; 1,900 compounds, 86% hits; AID 588351;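 active = mean activation above a set limit taken from the primary screen, cut at about 8% in these data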;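 also: 0% = DMSO wells and 100% = 10 µM SAHA wells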
Numbers without * were called inactive; . = not tested or not shown.

SMILES	GAA850 FXN act	hgDAF-12 ag	ssDAF-12 act	DAX1 inh-1	hcDAF-12 act	DAX1 inh-2	GAA30 counter	FXN GAA850 conf
O=C(CSc1nnc(-c2ccccc2)n1-c1ccc(Cl)cc1)Nc1ccccc1-c1ccccc1	.	-2.0	-1.9	-0.7	-2.3	.	.	.
O=C(C=Cc1ccccn1)c1ccccc1O	8.5*	-2.7	-1.3	-0.5	-0.5	-1.1	-40.3	26.2*
C/C(Cn1nnc([N+](=O)[O-])n1)=N\NC(=O)c1ccccc1	3.7	4.9	-0.7	-0.2	-0.9	-0.1	.	.
CC1=NNC(=O)C1CCC(=O)N/N=C/C(Br)=C/c1ccccc1 (stereo unspecified)	11.6*	0.9	-1.2	-0.3	-0.6	1.4	24.1*	5.3
CCOC(=O)c1c(-c2ccc(F)cc2)csc1NC(=O)CN1C(=O)NC2(CCCCC2C)C1=O (stereo unspecified)	12.8*	0.6	-1.9	0.0	-1.8	0.7	9.3	17.5*
O=C(NCc1ccccc1)[C@@H]1CCCN1C(=O)[C@H]1CCCN1C(=O)c1ccc(F)c(C(F)(F)F)c1	.	-1.0	-0.9	-0.5	-1.5	.	.	.
CCC(C)NC(=O)c1cnn2c(C)c3c(nc12)CCCC3 (stereo unspecified)	7.8*	-4.1	-2.2	-0.7	-2.8	-0.1	17.9	9.6*
CC1(C)Oc2ccc(C(=O)N3CCCC3)cc2NC1=O	.	-0.4	-0.9	-0.4	2.3	.	.	.
Cc1nonc1CC(=O)N1CCc2c([nH]c3ccccc23)C1c1ccccc1F (stereo unspecified)	0.9	1.5	-0.4	-0.1	4.9	-0.7	.	.
CCn1c(=N)n(CC(O)c2ccco2)c2ccccc21 (stereo unspecified)	-0.8	-4.5	-1.5	-0.1	-0.7	0.7	.	.
O=C(NNC(=S)Nc1ccccc1)c1ccncc1	-1.1	6.3	-0.6	0.8	-0.6	0.2	.	.
CCOC(=O)N1CCN(C(=O)C[C@H]2C[C@@]3(C(=O)OC)C(=C[C@H](C4CCCC4)O[C@@H]3C)N(Cc3cccc4ccccc34)C2=O)CC1	.	-3.4	-1.3	0.0	-1.5	.	.	.
O=C(NC(=S)Nc1ccc(CN2CCOCC2)cc1)c1ccco1	1.3	4.8	-1.4	1.5	1.9	0.9	.	.
CC(NC(=O)CSC(=S)N(C)C)C12CC3CC(CC(C3)C1)C2 (stereo unspecified)	9.4*	2.2	-1.1	-0.5	0.0	1.4	31.4*	14.5*
COc1cc2c(c(OC)c1OC)C1(CCCCC1)CC2NCC=C(C)C (stereo unspecified)	.	0.9	-0.6	0.7	0.6	.	.	.
COc1ccc(-n2c(C)cc(C(=O)CCl)c2C)cc1	8.0*	-3.1	-0.4	-2.0	1.4	-2.4	-69.9	30.9*
Fc1ccccc1Nc1nc2ccccc2n2nnnc12	8.2*	5.3	1.1*	0.3	1.1	0.7	105.7*	42.0*
COc1ccc(C2=Nc3ccc(C)cc3C(c3ccccc3)N2CC(=O)NN)cc1 (stereo unspecified)	-1.8	-0.4	-0.6	-0.1	-0.5	-0.5	.	.
Cc1ccc(C(=O)NNc2c3ccccc3nc3ccccc23)cc1	7.1	1.1	-0.7	-0.7	-0.3	-0.4	.	.
CCn1c2ccccc2c2cc(NC(=O)CSc3nnc(-c4cccc(OC)c4)n3N)ccc21	8.4*	-6.6	-2.0	-1.8	-2.8	-1.0	18.9	9.0*
COc1nc(=O)n(C2C=CC(=O)O2)cc1F (stereo unspecified)	13.5*	-0.6	-0.5	0.3	-1.1	1.3	-20.4	-0.3
CCCCOP(=O)(c1ccc(N(C)C)cc1)C(O)c1c(Cl)cccc1Cl (stereo unspecified)	15.6*	-1.3	-1.6	-0.5	-1.7	0.1	17.0	10.9*
O=C(O)c1cccc2c(/C=N/Nc3ccccn3)c[nH]c12	-0.1	.	.	.	.	0.8	.	.
COc1nc(NCCO)nc(Nc2ccccc2F)n1	14.1*	8.2	-0.8	1.9	1.2	0.6	86.3*	24.7*
O=C(Cn1nc(-c2ccccc2)ccc1=O)NCCCN1CCOCC1	2.2	0.9	-0.1	-0.7	-1.8	0.0	.	.
